FBA Mtb inh = Mtb FBA enzyme inhibitors, primary screen, biochemical, fluorescence, strain H37Rv. Fructose-bisphosphate aldolase (Mycobacterium tuberculosis (strain ATCC 25618 / H37Rv)), …. purified M. tuberculosis FBA, fluorescence read-out. inhibition, % at 1 µM. 2.3% of 360,000 active; in the data active = inhibition above about 27%
Target sequence (P9WQA3 whole entry, looked up): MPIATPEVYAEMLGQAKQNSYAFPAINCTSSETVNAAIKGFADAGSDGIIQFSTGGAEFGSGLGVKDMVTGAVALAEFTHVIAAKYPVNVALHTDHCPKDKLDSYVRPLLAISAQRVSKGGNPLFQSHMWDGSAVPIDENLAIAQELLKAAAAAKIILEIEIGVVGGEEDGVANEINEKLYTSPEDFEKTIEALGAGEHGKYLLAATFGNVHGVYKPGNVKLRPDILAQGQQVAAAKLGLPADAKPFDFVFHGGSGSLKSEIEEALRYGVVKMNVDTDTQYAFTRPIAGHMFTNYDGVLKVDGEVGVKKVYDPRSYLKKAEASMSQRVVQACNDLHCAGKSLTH
VHR inh abs = VHR1 phosphatase inhibitors, primary screen, biochemical, absorbance, uHTS | Dual specificity protein phosphatase 3 (Homo sapiens), P51452 | AID 1654, 2009 | inhibition, % at 13.3 µM | 0.52% of 290,000 active | recombinant VHR phosphatase, pNPP absorbance; in the data active = inhibition above about 50%
3CLpro inhibitor = SARS-CoV 3CLpro protease inhibitors, primary screen, biochemical, quenched FRET. Replicase polyprotein 1ab (Severe acute respiratory syndrome coronavirus), P0C6X7. recombinant SARS-CoV 3CLpro, quenched FRET peptide cleavage. inhibition, % at 6 µM. 0.14% of 290,000 active; in the data active = inhibition above about 12%
CCHFV vOTU inh = CCHFV vOTU protease inhibitors, primary screen, biochemical, Pep-AMC substrate, fluorescence; inhibition, % at 11.5 µM; 0.55% of 370,000 active; AID 651958, 2012
GDH-TPI counter = GDH-TPI coupling enzyme inhibitors, primary screen, artefact control for M. tuberculosis FBA inhibitor project, biochemical, absorbance, full deck; GDH-TPI coupled enzyme counterscreen, NADH absorbance; inhibition, % at 4.8 µM; 1.2% of 360,000 active
RecA splice inh = Mtb RecA intein splicing inhibitors, primary screen, biochemical, fluorescence, HTS; AID 2221, 2009; Protein RecA (Mycobacterium tuberculosis (strain ATCC 25618 / H37Rv)), P9WHJ3; inhibition, % (no concentration beside the values); cell-free RecA intein splicing; 0.75% of 290,000 active; in the data active = inhibition above about 30%
GFP chromophore = counter-screen: blocks GFP chromophore formation, dose response, counter-screen, biochemical, fluorescence, homogeneous. AID 434968, 2010. cell-free GFP chromophore formation. shares compounds with RecA splice inh. EC50, µM. 83% of 2,100 active; call rule not given here
Numbers stand for hits; n = inactive; x = not tested or not shown. Only some compounds are listed: those with a hit (about 4.7% of all), similar ones and a draw of the others. Cut-off read from the data, not from the text of the source, unless noted: active = inhibition above about 30%; inactive = the rest.

SMILES	FBA Mtb inh	VHR inh abs	3CLpro inhibitor	CCHFV vOTU inh	GDH-TPI counter	RecA splice inh	GFP chromophore
Cc1cccc(CS(=O)(=O)c2ncc(Cl)c(C(=O)Nc3c(C)cccc3C)n2)c1	n	n	n	n	n	46	9.9
COc1cc(CCC(=O)Nc2cccc(C(F)(F)F)c2)cc(OC)c1OC	n	n	n	n	n	n	x
COc1ccc(C2=NN(C(=O)/C=C/c3ccccc3)C(c3ccccc3)C2)c(OC(C)=O)c1 (stereo unspecified)	n	n	n	n	n	36	n
C/C(CC(=O)NCc1ccco1)=N\NC(=O)Cc1ccc(Cl)cc1	n	n	n	n	n	n	x
Cc1cc(=O)oc2c(C)c(OCC(=O)NC3CC(C)(C)NC(C)(C)C3)ccc12	n	n	n	n	n	n	x
Brc1ccc2c(c1)OCCOCCOCCOCCOCCO2	n	n	n	n	n	n	x
CC(C)CC1C(=O)N(Cc2cn(CCC3OCCCO3)nn2)CCS(=O)(=O)N1Cc1ccc(-c2ccc(Cl)c(Cl)c2)cc1 (stereo unspecified)	n	x	x	n	n	x	x
CN(C)CCC(=O)c1cccc(Br)c1	n	n	n	n	n	n	x
O=C1/C(=C/c2ccc(F)cc2)SC(=S)N1CC(=O)N1CCCCC1c1cccnc1 (stereo unspecified)	n	n	n	n	n	38	n
[O-]C1=N/[N+](=C/c2ccc(Cl)cc2)CC1	n	n	n	n	n	73	29
CCOC(=O)C1=CCN(S(=O)(=O)c2ccc([N+](=O)[O-])cc2)C1c1ccc(C)cc1 (stereo unspecified)	x	x	x	n	x	x	x
CS/C(Nc1cc(Cl)ccc1Cl)=C(/C#N)C(=O)c1ccco1	n	n	n	n	n	65	27
C[C@H](CO)N1C[C@H](C)[C@@H](CN(C)C(=O)c2ccncc2)OCc2cn(nn2)CCCC1=O	x	x	x	n	x	x	x
Cc1ccccc1N1CCN(C2CCCN(C(=O)CCn3cnnn3)C2)CC1 (stereo unspecified)	n	n	n	n	n	n	x
Cn1c(O)c(C2=NN(C(=O)CCl)C(c3ccccc3)C2)c(=O)n(C)c1=O (stereo unspecified)	n	n	n	n	n	45	5.8
COC(=O)[C@H](Cc1ccccc1)N1CC(N2CCCC2)CS1(=O)=O (stereo partly specified)	x	x	x	n	x	x	x
Cc1ccc(N2C(=O)NC(=O)/C(=C/c3ccc(OC(=O)c4cccs4)cc3)C2=O)cc1	n	n	n	n	n	34	0.82
CCOC(=O)C1=C(C)n2c(s/c(=C/c3cccc([N+](=O)[O-])c3)c2=O)=NC1c1ccc(O)c(OC)c1 (stereo unspecified)	n	n	n	n	n	35	36
COc1ccccc1NC(=O)c1cnc(SCC(=O)NCC2CCCO2)n(C)c1=O (stereo unspecified)	n	x	x	n	n	45	n
O=C(O)CC1OCC=C2CN3CCC45C6=CC(=O)C(=O)C([N+](=O)[O-])=C6NC4C1C2CC35 (stereo unspecified)	n	n	n	x	n	85	7.1
CCN1Cc2c(/C=C/c3ccccc3)nc3ccc(OC)cc3c2N(c2cccc(Cl)c2)C1	n	n	n	n	n	34	23
Cn1nc([N+](=O)[O-])nc1N1CCOCC1	n	n	n	n	n	n	x
COc1cc(/C=N\NC(=O)c2ccccc2F)ccc1Oc1ccc([N+](=O)[O-])cn1	n	n	n	n	n	34	n
CCOC(=O)Nc1cc(=O)c([N+](=O)[O-])c(N)[nH]1	x	x	x	n	x	x	x
CCN(CC)c1ccc(/C=N/Nc2nc(C)cc(=O)[nH]2)c(O)c1	n	n	n	n	n	39	n
Nc1ccc2oc(-c3ccccn3)nc2c1	n	n	n	n	n	n	x

Bioassay records as filed in PubChem.
